Source: PubChem BioAssay (NCI)
This is part of a sample that, as a whole, favours compounds with a hit. Of some 79,000 tested, about 15% had one in any assay. The source made the active and inactive calls. No stated cut-off is given here; in the data, active means growth inhibition above about 70%; inactive means the rest. Where a SMILES comes first, the peptide text is derived from it. [ ]: non-standard residue; d: D form. Hiv = CC(C)[C@H](O)C(=O)O

assay: NCI Yeast Anticancer Drug Screen. Data for the bub3 strain (AID 167); details: S. cerevisiae bub3 mutant strain, at 50.0 µM, active compounds read high
In short: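 In this screen, a yeast mutant lacking normal mitotic checkpoint function is challenged with compound. Relative growth versus vehicle gives the inhibition value.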

SMILES	growth inhibition
CC(=O)NC(CCCN(Cc1ccccc1)C(=O)NCCCl)C(=O)NCc1ccccc1 (stereo not given)	-33.7% (inactive)
NC(=O)CNc1ccc(CC2CCOC2=O)cc1 (stereo not given)	0.6% (inactive)
S=C(NNC1=NCCN1)Nc1ccccc1	-20.9% (inactive)
CCOC(=O)C(C)(C)C(O)C(C)C (stereo not given)	-12.7% (inactive)
CCOC(=O)[C@H]1Nc2c(cccc2[N+](=O)[O-])[C@H]2OCC[C@@H]12	-22.6% (inactive)
CCCCCCCCC(=O)N1CCOCC1	-0.8% (inactive)
CC(C)CC1=C(N(C)C)C(=O)C=C(N(C)C)C1=O	-9.85% (inactive)
CC(=O)OC(C)C(=O)OCCOc1ccccc1 (stereo not given)	-7.3% (inactive)
CNC(=O)Nc1ccc(C(=O)O)cc1	9.8% (inactive)
O=C1CC2c3ccccc3C(O)(CC1=O)c1ccccc12	-16.6% (inactive)
CCCCC(=O)c1ccc2ccccc2c1O	-6.3% (inactive)
CC(C)OP(=O)(CCC(=O)C1(O)CCC2C3CCC4=CC(=O)CCC4(C)C3CCC21C)OC(C)C (stereo not given)	0.65% (inactive)
CC(C)[C@@H]1OC(=O)[C@@H](C)NC(=O)[C@@H]2CCCN2C1=O (cyclo([Hiv]-Pro-[dA]))	-22.6% (inactive)
O=C(/C=N\O)Nc1ccccc1O	-5.15% (inactive)
Br	-30.6% (inactive)
Cc1cn(C2CC(O)C(CO)C2C)c(=O)[nH]c1=O (stereo not given)	-11.8% (inactive)
O=C(c1ccccc1)N1OCCC1Nc1ccc(Br)cc1 (stereo not given)	-15% (inactive)
Cc1nc2ccccc2c(=O)n1NC(=O)c1ccccn1	-5.55% (inactive)
CCNc1ccc2c(c1)C(=O)c1ccccc1-2	-4.05% (inactive)
COc1ccc2c(c1)CC/C(=C\C1(Sc3ccccc3)CC1)C2O (stereo not given)	-10.7% (inactive)

SMILES	growth inhibition
C/C(=N/N=C(N)N)c1cnn(C(=N)N)c1C	20.9% (inactive)
CCCCCCCCCCCCCC#N	1.65% (inactive)
O=S(=O)(c1cccc(C(F)(F)F)c1)N(CCCCCN(S(=O)(=O)c1cccc(C(F)(F)F)c1)S(=O)(=O)c1cccc(C(F)(F)F)c1)S(=O)(=O)c1cccc(C(F)(F)F)c1	11.9% (inactive)
CCN(CC)CCOC(=O)c1ccc(NC(=O)Nc2ccccc2[N+](=O)[O-])cc1	15.6% (inactive)
C[N+]1(C)CC2CCC1C2 (stereo not given)	-9.05% (inactive)
COc1cc2c(cc1OC)C1c3ccccc3CCCN1CC2 (stereo not given)	-23.6% (inactive)
CNc1ccc2c(c1)C(=O)c1ccccc1-2	1.35% (inactive)
Cc1ccc(N=Nc2c(O)n(C)c(=O)n(C)c2=O)cc1C	-18.6% (inactive)
N#C/C(N)=C(\C#N)NC=NCCO	10.6% (inactive)
CCC(CC)CC1CCCCC1O (stereo not given)	-48.7% (inactive)
C/C(CC(C)(C)C)=N/NS(=O)(=O)c1ccc(C)cc1	5.45% (inactive)
CCCSc1nc2c(c(=O)n(C)c(=O)n2C)n1C	9.15% (inactive)
COC1CC(OC2CCC3(C)C(=CCC4C3C(OC(C)=O)C(OC(=O)CC(C)C)C3(C)C(C(C)=O)CCC43O)C2)OC(C)C1OC1CC(OC)C(OC2CC(OC)C(OC3OC(C)C(OC4OC(CO)C(O)C(O)C4O)C(OC)C3O)C(C)O2)C(C)O1 (stereo not given)	-7.45% (inactive)
CN(C)CCNS(=O)(=O)N(C)C	-51.8% (inactive)
CC1=C(C(=O)Nc2ccccc2C)C(c2ccc(C3C(C(=O)Nc4ccccc4C)=CNC=C3C(=O)Nc3ccccc3C)cc2)C(C(=O)Nc2ccccc2C)=C(C)N1	50.4% (inactive)
CCOC(=O)NCc1ccccc1	-6.35% (inactive)
Nc1nc(-c2ccccc2)nc(N)c1C=O	-6.9% (inactive)
O=C1C2CC3CC(C2)CC1C3	6.05% (inactive)
CC1=Nc2c([nH]c(=S)[nH]c2=O)NC(c2c(Cl)cccc2Cl)C1 (stereo not given)	-4.5% (inactive)
COc1cc2c(c(OC)c1OC)-c1cccc(=O)cc1C(NC(C)=O)CC2 (stereo not given)	-2.2% (inactive)

assay: NCI Yeast Anticancer Drug Screen. Data for the mlh1 rad18 strain (AID 175); details: S. cerevisiae mlh1 rad18 strain growth inhibition; at 50.0 µM; active compounds read high
In short: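 Test agents were incubated with a yeast strain of defined genotype (DNA damage repair defect). Inhibition of growth was derived by comparison with vehicle-exposed cultures.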

SMILES	growth inhibition
CC(=O)NC(CCCN(Cc1ccccc1)C(=O)NCCCl)C(=O)NCc1ccccc1 (stereo not given)	-18.6% (inactive)
NC(=O)CNc1ccc(CC2CCOC2=O)cc1 (stereo not given)	-5.7% (inactive)
S=C(NNC1=NCCN1)Nc1ccccc1	-12.7% (inactive)
CCOC(=O)C(C)(C)C(O)C(C)C (stereo not given)	3.95% (inactive)
CCOC(=O)[C@H]1Nc2c(cccc2[N+](=O)[O-])[C@H]2OCC[C@@H]12	-26.9% (inactive)
CCCCCCCCC(=O)N1CCOCC1	8.8% (inactive)
CC(C)CC1=C(N(C)C)C(=O)C=C(N(C)C)C1=O	-13.4% (inactive)
CC(=O)OC(C)C(=O)OCCOc1ccccc1 (stereo not given)	-4% (inactive)
CNC(=O)Nc1ccc(C(=O)O)cc1	5.2% (inactive)
O=C1CC2c3ccccc3C(O)(CC1=O)c1ccccc12	19.2% (inactive)
CCCCC(=O)c1ccc2ccccc2c1O	6.8% (inactive)
CC(C)OP(=O)(CCC(=O)C1(O)CCC2C3CCC4=CC(=O)CCC4(C)C3CCC21C)OC(C)C (stereo not given)	-8.6% (inactive)
CC(C)[C@@H]1OC(=O)[C@@H](C)NC(=O)[C@@H]2CCCN2C1=O (cyclo([Hiv]-Pro-[dA]))	-16.4% (inactive)
O=C(/C=N\O)Nc1ccccc1O	-1.9% (inactive)
Br	-44.1% (inactive)
Cc1cn(C2CC(O)C(CO)C2C)c(=O)[nH]c1=O (stereo not given)	-24.9% (inactive)
O=C(c1ccccc1)N1OCCC1Nc1ccc(Br)cc1 (stereo not given)	3.65% (inactive)
Cc1nc2ccccc2c(=O)n1NC(=O)c1ccccn1	-8.25% (inactive)
CCNc1ccc2c(c1)C(=O)c1ccccc1-2	-0.05% (inactive)
COc1ccc2c(c1)CC/C(=C\C1(Sc3ccccc3)CC1)C2O (stereo not given)	-15.8% (inactive)

SMILES	growth inhibition
C/C(=N/N=C(N)N)c1cnn(C(=N)N)c1C	28.4% (inactive)
CCCCCCCCCCCCCC#N	25.8% (inactive)
O=S(=O)(c1cccc(C(F)(F)F)c1)N(CCCCCN(S(=O)(=O)c1cccc(C(F)(F)F)c1)S(=O)(=O)c1cccc(C(F)(F)F)c1)S(=O)(=O)c1cccc(C(F)(F)F)c1	10.2% (inactive)
CCN(CC)CCOC(=O)c1ccc(NC(=O)Nc2ccccc2[N+](=O)[O-])cc1	14.8% (inactive)
C[N+]1(C)CC2CCC1C2 (stereo not given)	-7.1% (inactive)
COc1cc2c(cc1OC)C1c3ccccc3CCCN1CC2 (stereo not given)	-27% (inactive)
CNc1ccc2c(c1)C(=O)c1ccccc1-2	-11.4% (inactive)
Cc1ccc(N=Nc2c(O)n(C)c(=O)n(C)c2=O)cc1C	-12.8% (inactive)
N#C/C(N)=C(\C#N)NC=NCCO	-37.8% (inactive)
CCC(CC)CC1CCCCC1O (stereo not given)	-11.9% (inactive)
C/C(CC(C)(C)C)=N/NS(=O)(=O)c1ccc(C)cc1	12.7% (inactive)
CCCSc1nc2c(c(=O)n(C)c(=O)n2C)n1C	6.5% (inactive)
COC1CC(OC2CCC3(C)C(=CCC4C3C(OC(C)=O)C(OC(=O)CC(C)C)C3(C)C(C(C)=O)CCC43O)C2)OC(C)C1OC1CC(OC)C(OC2CC(OC)C(OC3OC(C)C(OC4OC(CO)C(O)C(O)C4O)C(OC)C3O)C(C)O2)C(C)O1 (stereo not given)	-38.4% (inactive)
CN(C)CCNS(=O)(=O)N(C)C	8.45% (inactive)
CC1=C(C(=O)Nc2ccccc2C)C(c2ccc(C3C(C(=O)Nc4ccccc4C)=CNC=C3C(=O)Nc3ccccc3C)cc2)C(C(=O)Nc2ccccc2C)=C(C)N1	46% (inactive)
CCOC(=O)NCc1ccccc1	20.1% (inactive)
Nc1nc(-c2ccccc2)nc(N)c1C=O	-20.6% (inactive)
O=C1C2CC3CC(C2)CC1C3	14.9% (inactive)
CC1=Nc2c([nH]c(=S)[nH]c2=O)NC(c2c(Cl)cccc2Cl)C1 (stereo not given)	34.6% (inactive)
COc1cc2c(c(OC)c1OC)-c1cccc(=O)cc1C(NC(C)=O)CC2 (stereo not given)	21.1% (inactive)
